Source: PubChem BioAssay
Most compounds without a hit are left out; they make up all but 4% or so of the library.
TWEAK Fn14 block: blocks TWEAK-Fn14 interaction in a reporter cell assay | actives 2% (n = 360,000) | inhibition, % at 10 µM | TWEAK-stimulated Fn14 reporter cells, luciferase luminescence, 8 h | AID 1159606; in the data active means inhibition above about 50%
HIF-2a block: inhibitors of HIF-2a; actives 0.72% (n = 360,000); 786-0 RCC cells HIF-2a reporter, luciferase luminescence, overnight; AID 624352; inhibition, % at 18.8 µM;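 active means inhibition of the luminescence signal of 40% or more relative to plate controls, in a single-dose primary screen at 18.75 µM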
Peg3 prom inh: reduces Peg3 promoter-driven luciferase expression in HeLa | HeLa PEG-Prom luciferase reporter, luminescence, overnight | inhibition, % at 20 µM | actives 1.7% (n = 360,000);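 active means inhibition of at least 50% at 20 µM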
CF NFkB inh: blocks PAF-induced NF-kB reporter in cystic fibrosis cells; KKLEB NF-kB-GFP reporter, GFP fluorescence overnight; inhibition, % at 5 µM; actives 0.86% (n = 360,000); AID 588850;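 active means at least 50% inhibition at 5 µM, scaled per plate between neutral and stimulator controls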;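 further: PAF is a Pseudomonas aeruginosa culture filtrate used as stimulus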
TROY NFkB inh: blocks TROY-dependent signaling in reporter cells. Q293 LMP1-TROYcd NF-kB luciferase reporter, 4 h. inhibition, % at 10 µM. actives 0.98% (n = 360,000). AID 1347056;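 active means compounds whose plate-normalised and pattern-corrected inhibition of the luciferase reporter signal at the single screening dose is 50% or more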
KKLEB tox: counter-screen for CF NF-kB inhibitors: cytotoxicity. KKLEB CF airway cells viability, ATPlite luminescence, overnight; hits give low values; cells stimulated with P. aeruginosa culture filtrate. activity change (cytotoxicity), % at 5 µM. actives 0.36% (n = 360,000). AID 602141;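 active means corrected activity change at or below -50% at 5 µM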
A number is an active result; – = inactive.

SMILES	TWEAK Fn14 block	HIF-2a block	Peg3 prom inh	CF NFkB inh	TROY NFkB inh	KKLEB tox
CCN(CC)c1ccc(C(NC(=O)C(C)C)c2ccc3cccnc3c2O)cc1 (configuration not stated)	–	–	–	–	–	–
O=S(=O)(c1ccc(NC(=S)NC23CC4CC(CC(C4)C2)C3)cc1)N1CCCCC1	70	–	–	–	–	–
O=c1c2cc3c(cc2[nH]c(=S)n1CCN1CCOCC1)OCO3	–	–	–	–	78	–
OCc1cnc(SCc2ccccc2)n1Cc1ccccc1	–	–	–	–	–	–
Cc1cc(C)nc(NC(=NCCc2c[nH]c3ccccc23)NC(=O)Nc2ccccc2)n1	–	–	52	–	–	–
COc1ccc(/C=N/NC(=O)c2ccc(Cl)cc2)cc1Cn1cc(Cl)cn1	–	–	–	–	–	-50.8
CC(C)C(=O)N1CCN(c2ccc(NC(=O)c3ccc4c(c3)OCCO4)cc2Cl)CC1	82	–	–	–	61	–
CCC1C/C(=C\c2cccnc2)C(=O)/C(=C/c2cccnc2)C1 (configuration not stated)	105	92	109	93	59	-66
O=C(COC(=O)c1ccc2c(c1)C(=O)N(c1cccc3ncccc13)C2=O)c1ccc(Cl)cc1	–	–	–	–	–	–
O=C(/C=C/c1ccc(OCCCF)cc1)Nc1ccnc(-c2cccnc2)n1	–	–	–	–	52	–
Cc1ccc(CCNC(=O)c2cc(-c3ccncc3)nc3ccc(S(=O)(=O)N4CCOCC4)cc23)cc1	–	–	–	–	–	–
CC(C)n1cc(CN2CCCC(C(=O)Nc3cccc(-c4cc5ccccc5[nH]4)c3)C2)cn1 (configuration not stated)	–	–	97	–	–	–
O=C(N/N=C/c1ccncc1)C1CC1C(=O)N/N=C/c1ccncc1 (configuration not stated)	–	–	–	–	–	–
C(=C\c1ccc2ccccc2n1)/c1ccccc1	74	–	–	–	57	–
COc1ccc(CCNC(=O)c2ccc(OCc3c(C)noc3C)c(OC)c2)cc1	–	–	–	–	–	–
COc1ccc(/C=N/NC(=S)Nc2cccc(C(=O)O)c2)cc1	50.0	–	–	–	–	–
Cc1ccccc1NC(=O)c1cnc2ccccn2c1=O	83.4	–	–	–	–	–
COc1ccc(NCc2nnc(SCc3ccc(Cl)cc3)n2-c2ccccc2)cc1	–	–	–	–	60	–
COc1cc(C(=S)N2CCOCC2)ccc1OC(=O)c1cc([N+](=O)[O-])cc([N+](=O)[O-])c1	–	–	–	–	–	–
CCC(=O)Oc1oc(-c2ccccc2)nc1C=Nc1ccccc1OC	–	–	–	–	–	–
Cc1ccc2oc(C(Cl)(Cl)Cl)cc(=O)c2c1	64	–	63	–	–	–
CCc1ccc(C(=O)C(C)OC(=O)c2cccc(S(=O)(=O)N3CCOCC3)c2)cc1 (configuration not stated)	–	–	–	–	–	–
O=C(Nc1nnc(C2CC2)s1)c1ccc(Cl)c(S(=O)(=O)N2CCc3ccccc3C2)c1	–	–	–	–	56	–
O=[N+]([O-])c1ccc(N2CCOCC2)cc1O	–	–	–	–	–	–
O=C(Nc1ccc(OCc2ccccc2)cc1)Nc1nnc([C@H]2C[C@H](O)[C@@H](CO)O2)s1	–	–	–	–	–	–
SMILES	TWEAK Fn14 block	HIF-2a block	Peg3 prom inh	CF NFkB inh	TROY NFkB inh	KKLEB tox
CCCOc1ccc(-c2nnc(-c3ccco3)o2)cc1	72	–	–	–	–	–
Cn1c(=O)nc2n(Cc3ccccc3)c3ccccc3cc-2c1=O	–	–	–	–	–	–
Cc1nn(-c2ccccc2)c(Cl)c1/C=N/NC(=O)c1[nH]ncc1Br	52.6	–	–	–	–	–
NC(=O)C1CCCN(C(=O)c2ccc(Cl)c(S(=O)(=O)N3CCc4ccccc43)c2)C1 (configuration not stated)	–	–	–	–	–	–
CCCC(=O)NC(c1ccc(OC)c(OC)c1)c1cc(Cl)c2cccnc2c1O (configuration not stated)	–	–	–	–	–	–
C=CCNc1ncnc2c1ncn2[C@H]1CN(Cc2ccccc2)C[C@@H](COC(C)=O)O1	–	–	–	–	–	–
C=CCOc1c(CNc2cccc(C(=O)O)c2)cccc1OC	54	–	–	–	–	–
NNC(=O)C1COc2cc3ccccc3cc2O1 (configuration not stated)	–	–	–	–	–	–
